Measurements published in PubChem BioAssay AID602325 (NMMLSC, 2012).
The other results are listed elsewhere or left out. Activity calls are given as the source filed them. Rule as the data show it: active = inhibition above about 24%; inactive = the rest.

Test system: Botulinum neurotoxin type A light chain protease [Clostridium botulinum A str. ATCC 3502]
Experiment: BoNT/A light chain protease inhibitors, confirmation, biochemical, flow cytometry, cherry pick 2 (AID 602325)
Details: multiplex microsphere protease cleavage assay, at 10 µM, hits give high values

Row | SMILES | inhibition
1 | O=C(CN1CCN(c2ccccc2O)CC1)NC(=O)NCc1ccccc1 | 1.6% (inactive)
2 | Cc1ccc(CNC(=O)c2cccc3c2C(=O)c2ccc(N4CCC(C)CC4)cc2S3(=O)=O)cc1 | 8.9% (inactive)
3 | O=C(OCC(=O)c1c[nH]c2ccccc12)c1cccc(O)c1 | 1.5% (inactive)
4 | CCOc1ncccc1C(=O)OCC(=O)c1c[nH]c2ccccc12 | 9.5% (inactive)
5 | Cc1cc2ccccc2n1CCNC(=O)COc1ccc2ccccc2c1 | 5.2% (inactive)
6 | COc1ccc(-c2cc3c(c4c2ccn4C)C2CCC3C2)cn1 (stereo not drawn) | 25.2% (active)
7 | CC(=O)OCCN(CCCn1c(-c2ccncc2)nc2ccccc21)c1nc(-c2ccc(C)cc2)cs1 | 1.8% (inactive)
8 | Cc1cc2cc(CNC(=O)c3ccc(S(=O)(=O)N4CCOCC4)cc3)ccc2[nH]1 | 3.8% (inactive)
